Assay [1] addresses Tyrosine-protein kinase receptor UFO (Homo sapiens) (UniProt P30530). To be noted: at 1 µM.
For assay [2], the target named is Tyrosine-protein kinase Blk (Homo sapiens) (UniProt P51451). To be noted: at 0.1 µM.
For assay [3] the target is unchanged. The settings on record: at 1 µM.
Assay [4] addresses T1, Cytoplasmic tyrosine-protein kinase BMX (Homo sapiens) (UniProt P51813).
T1 sequence (whole entry): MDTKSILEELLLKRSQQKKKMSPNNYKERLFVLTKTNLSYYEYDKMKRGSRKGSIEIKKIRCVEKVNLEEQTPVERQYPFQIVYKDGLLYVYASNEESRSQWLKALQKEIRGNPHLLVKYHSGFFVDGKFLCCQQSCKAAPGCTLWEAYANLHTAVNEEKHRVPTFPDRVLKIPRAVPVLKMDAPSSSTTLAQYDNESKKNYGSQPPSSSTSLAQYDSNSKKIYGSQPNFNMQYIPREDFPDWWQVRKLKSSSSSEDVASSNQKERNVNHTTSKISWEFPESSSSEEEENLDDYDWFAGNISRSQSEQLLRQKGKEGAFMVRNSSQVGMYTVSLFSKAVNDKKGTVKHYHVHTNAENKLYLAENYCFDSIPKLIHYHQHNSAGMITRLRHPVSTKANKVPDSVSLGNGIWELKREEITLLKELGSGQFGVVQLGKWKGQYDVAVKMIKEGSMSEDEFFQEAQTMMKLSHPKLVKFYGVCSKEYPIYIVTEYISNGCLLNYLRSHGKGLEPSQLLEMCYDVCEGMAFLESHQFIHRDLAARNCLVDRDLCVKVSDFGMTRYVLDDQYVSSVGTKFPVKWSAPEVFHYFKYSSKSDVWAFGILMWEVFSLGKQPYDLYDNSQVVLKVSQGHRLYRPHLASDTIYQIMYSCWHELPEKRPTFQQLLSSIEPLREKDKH
The settings on record: at 0.1 µM.

Assay [5] has as its target T1, Cytoplasmic tyrosine-protein kinase BMX (Homo sapiens). To be noted: at 1 µM.
Assay [6] concerns the target Protein-tyrosine kinase 6 (Homo sapiens) (UniProt Q13882). To be noted: at 0.1 µM.
Assay [7] has the same target. The settings on record: at 1 µM.
The target of assay [8] is Tyrosine-protein kinase BTK (Homo sapiens) (UniProt Q06187). The settings on record: at 0.1 µM.
The target is the same in assay [9]. To be noted: at 1 µM.
Assay [10] deals with Tyrosine-protein kinase CSK (Homo sapiens) (UniProt P41240). The settings on record: at 0.1 µM.
Sequence of Tyrosine-protein kinase CSK (Homo sapiens) (P41240 2-450 limits assumed): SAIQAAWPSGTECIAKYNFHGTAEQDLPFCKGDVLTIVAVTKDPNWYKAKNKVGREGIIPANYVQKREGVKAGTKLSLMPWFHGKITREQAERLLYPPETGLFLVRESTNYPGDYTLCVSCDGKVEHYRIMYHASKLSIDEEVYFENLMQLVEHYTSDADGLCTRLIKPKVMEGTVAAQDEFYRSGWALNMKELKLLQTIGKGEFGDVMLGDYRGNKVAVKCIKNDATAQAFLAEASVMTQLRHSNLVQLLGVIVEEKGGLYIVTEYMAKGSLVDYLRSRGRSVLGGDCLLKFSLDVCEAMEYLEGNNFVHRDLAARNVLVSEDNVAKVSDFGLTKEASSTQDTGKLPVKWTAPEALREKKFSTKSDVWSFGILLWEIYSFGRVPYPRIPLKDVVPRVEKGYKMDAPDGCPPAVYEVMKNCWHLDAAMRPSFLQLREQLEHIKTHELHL
Assay [11] shares this target. The settings on record: at 1 µM.
Assay [12] has as its target T2, Discoidin domain-containing receptor 2 (Homo sapiens) (UniProt Q16832).
T2 sequence (whole entry): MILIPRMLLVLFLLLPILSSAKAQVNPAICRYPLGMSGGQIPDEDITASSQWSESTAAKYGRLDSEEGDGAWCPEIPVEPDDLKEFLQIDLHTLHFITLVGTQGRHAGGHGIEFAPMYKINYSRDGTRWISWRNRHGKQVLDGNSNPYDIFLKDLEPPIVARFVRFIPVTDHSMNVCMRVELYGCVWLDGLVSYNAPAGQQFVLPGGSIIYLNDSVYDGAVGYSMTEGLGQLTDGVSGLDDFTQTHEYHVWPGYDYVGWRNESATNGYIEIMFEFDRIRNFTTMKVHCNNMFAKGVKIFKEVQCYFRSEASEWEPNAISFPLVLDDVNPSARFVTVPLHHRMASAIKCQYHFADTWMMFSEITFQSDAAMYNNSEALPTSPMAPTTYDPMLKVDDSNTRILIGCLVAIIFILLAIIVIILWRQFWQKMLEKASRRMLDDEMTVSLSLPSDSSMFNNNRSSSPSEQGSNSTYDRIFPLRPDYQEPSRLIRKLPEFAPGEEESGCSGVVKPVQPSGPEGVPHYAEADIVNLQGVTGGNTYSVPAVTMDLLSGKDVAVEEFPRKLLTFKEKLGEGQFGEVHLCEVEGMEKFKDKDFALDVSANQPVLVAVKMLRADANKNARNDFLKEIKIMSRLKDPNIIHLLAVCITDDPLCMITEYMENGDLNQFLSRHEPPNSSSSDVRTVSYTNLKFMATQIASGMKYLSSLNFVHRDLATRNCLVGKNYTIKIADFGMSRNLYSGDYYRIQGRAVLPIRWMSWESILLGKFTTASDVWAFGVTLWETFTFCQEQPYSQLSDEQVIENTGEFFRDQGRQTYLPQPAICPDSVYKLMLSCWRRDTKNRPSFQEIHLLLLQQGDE
To be noted: at 0.1 µM.

Assay [13] deals with T2, Discoidin domain-containing receptor 2 (Homo sapiens). To be noted: at 1 µM.
The target in assay [14] is Epidermal growth factor receptor (Homo sapiens) (UniProt P00533). To be noted: at 0.1 µM.
Sequence of Epidermal growth factor receptor (Homo sapiens) (P00533 whole entry): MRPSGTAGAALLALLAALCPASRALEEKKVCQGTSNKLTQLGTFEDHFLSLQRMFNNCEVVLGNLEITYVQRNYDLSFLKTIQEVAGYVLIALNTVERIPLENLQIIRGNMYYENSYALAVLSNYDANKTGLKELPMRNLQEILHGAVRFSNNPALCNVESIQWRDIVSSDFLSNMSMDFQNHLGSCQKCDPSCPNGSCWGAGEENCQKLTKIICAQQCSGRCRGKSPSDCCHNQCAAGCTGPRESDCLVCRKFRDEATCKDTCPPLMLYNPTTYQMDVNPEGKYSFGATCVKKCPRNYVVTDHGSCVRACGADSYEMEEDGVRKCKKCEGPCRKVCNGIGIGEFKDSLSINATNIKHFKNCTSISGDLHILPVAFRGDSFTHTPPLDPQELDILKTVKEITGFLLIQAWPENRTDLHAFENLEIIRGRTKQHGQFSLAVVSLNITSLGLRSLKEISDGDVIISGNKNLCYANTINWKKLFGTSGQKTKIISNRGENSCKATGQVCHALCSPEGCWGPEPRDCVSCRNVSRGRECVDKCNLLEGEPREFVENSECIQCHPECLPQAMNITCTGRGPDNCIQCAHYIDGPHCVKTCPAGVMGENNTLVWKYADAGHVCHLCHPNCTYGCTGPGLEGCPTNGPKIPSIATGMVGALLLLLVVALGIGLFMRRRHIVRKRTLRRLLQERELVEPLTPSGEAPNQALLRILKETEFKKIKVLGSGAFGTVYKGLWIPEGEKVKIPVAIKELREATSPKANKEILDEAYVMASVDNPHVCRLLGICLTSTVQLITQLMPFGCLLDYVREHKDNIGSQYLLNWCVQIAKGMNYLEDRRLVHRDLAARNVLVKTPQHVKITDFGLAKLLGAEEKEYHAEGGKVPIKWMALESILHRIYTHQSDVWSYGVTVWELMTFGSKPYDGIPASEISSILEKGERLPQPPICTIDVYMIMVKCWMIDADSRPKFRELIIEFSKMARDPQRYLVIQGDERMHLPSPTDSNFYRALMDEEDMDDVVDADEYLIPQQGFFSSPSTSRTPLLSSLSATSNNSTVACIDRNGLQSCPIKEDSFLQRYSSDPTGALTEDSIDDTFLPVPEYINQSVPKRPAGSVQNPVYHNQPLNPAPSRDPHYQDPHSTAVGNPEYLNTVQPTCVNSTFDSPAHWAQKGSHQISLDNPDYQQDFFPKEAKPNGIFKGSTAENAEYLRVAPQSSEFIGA
For assay [15] the target is unchanged. To be noted: at 1 µM.
Assay [16] deals with Epidermal growth factor receptor (Homo sapiens), P00533 [L858R]. The settings on record: at 0.1 µM.
Sequence of Epidermal growth factor receptor (Homo sapiens), P00533 [L858R] (P00533 whole entry L858R): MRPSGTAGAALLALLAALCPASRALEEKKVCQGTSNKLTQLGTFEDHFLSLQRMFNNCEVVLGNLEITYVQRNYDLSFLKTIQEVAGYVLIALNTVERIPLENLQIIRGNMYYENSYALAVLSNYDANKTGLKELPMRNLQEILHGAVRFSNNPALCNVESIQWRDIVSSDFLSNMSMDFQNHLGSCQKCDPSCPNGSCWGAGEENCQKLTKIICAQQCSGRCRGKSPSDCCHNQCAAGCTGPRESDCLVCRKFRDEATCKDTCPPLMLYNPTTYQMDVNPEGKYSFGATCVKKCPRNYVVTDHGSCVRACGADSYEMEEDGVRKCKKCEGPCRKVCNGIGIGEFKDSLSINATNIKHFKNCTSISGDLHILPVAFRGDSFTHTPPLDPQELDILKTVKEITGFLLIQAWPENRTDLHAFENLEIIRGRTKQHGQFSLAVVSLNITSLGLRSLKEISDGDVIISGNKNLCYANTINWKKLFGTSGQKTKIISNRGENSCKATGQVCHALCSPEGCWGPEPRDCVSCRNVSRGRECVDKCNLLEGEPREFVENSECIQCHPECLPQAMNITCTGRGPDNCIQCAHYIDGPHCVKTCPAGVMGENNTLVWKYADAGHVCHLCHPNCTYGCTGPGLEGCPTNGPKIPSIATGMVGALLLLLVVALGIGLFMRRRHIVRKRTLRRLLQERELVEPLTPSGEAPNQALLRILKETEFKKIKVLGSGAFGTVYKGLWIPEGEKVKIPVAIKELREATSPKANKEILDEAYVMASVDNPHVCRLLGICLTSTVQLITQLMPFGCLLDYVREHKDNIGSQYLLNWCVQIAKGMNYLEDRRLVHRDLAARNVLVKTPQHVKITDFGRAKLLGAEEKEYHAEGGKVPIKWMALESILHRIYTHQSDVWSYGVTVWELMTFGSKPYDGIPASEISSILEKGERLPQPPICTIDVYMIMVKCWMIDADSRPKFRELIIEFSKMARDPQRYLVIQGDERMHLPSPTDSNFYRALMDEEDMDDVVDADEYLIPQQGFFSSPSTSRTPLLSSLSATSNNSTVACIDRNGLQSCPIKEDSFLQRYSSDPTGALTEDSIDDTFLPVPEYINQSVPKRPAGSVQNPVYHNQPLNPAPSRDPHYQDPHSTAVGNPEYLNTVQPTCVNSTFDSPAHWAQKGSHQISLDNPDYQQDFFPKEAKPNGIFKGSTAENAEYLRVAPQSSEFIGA
For assay [17] the test system is unchanged. To be noted: at 1 µM.
Assay [18] relates to Epidermal growth factor receptor (Homo sapiens), P00533 [L861Q]. To be noted: at 0.1 µM.
Sequence of Epidermal growth factor receptor (Homo sapiens), P00533 [L861Q] (P00533 whole entry L861Q): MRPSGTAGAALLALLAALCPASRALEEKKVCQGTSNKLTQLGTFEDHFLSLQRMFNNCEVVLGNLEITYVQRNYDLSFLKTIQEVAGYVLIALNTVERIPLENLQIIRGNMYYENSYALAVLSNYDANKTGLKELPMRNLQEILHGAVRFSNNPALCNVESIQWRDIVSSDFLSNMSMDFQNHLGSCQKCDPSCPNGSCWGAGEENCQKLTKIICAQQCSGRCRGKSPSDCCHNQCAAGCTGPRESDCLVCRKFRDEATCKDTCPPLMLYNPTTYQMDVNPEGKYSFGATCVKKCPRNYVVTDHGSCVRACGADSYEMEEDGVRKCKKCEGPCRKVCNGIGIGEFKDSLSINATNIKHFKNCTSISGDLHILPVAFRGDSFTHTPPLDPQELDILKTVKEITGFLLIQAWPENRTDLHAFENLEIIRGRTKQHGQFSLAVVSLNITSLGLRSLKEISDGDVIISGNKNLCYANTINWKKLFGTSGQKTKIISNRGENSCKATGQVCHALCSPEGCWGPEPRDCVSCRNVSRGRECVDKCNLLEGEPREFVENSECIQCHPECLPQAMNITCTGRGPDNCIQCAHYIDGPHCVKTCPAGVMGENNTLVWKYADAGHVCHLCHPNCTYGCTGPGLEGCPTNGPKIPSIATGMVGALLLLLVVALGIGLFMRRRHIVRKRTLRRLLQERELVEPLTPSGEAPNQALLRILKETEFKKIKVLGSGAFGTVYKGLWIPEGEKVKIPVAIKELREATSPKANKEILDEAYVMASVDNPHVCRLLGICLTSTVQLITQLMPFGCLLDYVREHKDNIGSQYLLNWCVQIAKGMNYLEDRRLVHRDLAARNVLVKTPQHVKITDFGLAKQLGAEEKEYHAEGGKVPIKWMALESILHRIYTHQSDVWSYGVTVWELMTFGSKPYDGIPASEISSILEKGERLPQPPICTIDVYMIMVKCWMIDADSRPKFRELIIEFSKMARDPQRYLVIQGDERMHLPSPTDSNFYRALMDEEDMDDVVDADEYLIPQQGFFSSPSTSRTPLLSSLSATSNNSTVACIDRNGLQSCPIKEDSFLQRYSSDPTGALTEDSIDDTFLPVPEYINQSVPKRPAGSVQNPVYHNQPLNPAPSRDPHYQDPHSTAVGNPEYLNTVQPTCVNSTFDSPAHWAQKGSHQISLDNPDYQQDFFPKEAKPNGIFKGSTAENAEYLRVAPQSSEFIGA
Assay [19] shares this test system. To be noted: at 1 µM.
The test system of assay [20] is Epidermal growth factor receptor (Homo sapiens), P00533 [T790M]. To be noted: at 0.1 µM.

Sequence of Protein-tyrosine kinase 6 (Homo sapiens) (Q13882 whole entry, looked up): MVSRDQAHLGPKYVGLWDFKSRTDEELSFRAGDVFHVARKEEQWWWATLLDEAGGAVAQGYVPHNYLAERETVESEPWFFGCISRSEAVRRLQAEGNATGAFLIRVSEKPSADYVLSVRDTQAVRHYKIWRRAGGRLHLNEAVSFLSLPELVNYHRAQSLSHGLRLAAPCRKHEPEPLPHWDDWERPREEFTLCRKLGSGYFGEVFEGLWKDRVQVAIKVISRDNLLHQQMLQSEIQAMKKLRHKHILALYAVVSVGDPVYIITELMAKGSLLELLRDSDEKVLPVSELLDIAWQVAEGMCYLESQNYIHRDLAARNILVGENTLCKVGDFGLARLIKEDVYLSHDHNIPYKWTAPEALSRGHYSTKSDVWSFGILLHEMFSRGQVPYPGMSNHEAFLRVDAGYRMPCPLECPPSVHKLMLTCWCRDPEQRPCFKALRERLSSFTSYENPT
Sequence of Tyrosine-protein kinase Blk (Homo sapiens) (P51451 2-505 limits assumed): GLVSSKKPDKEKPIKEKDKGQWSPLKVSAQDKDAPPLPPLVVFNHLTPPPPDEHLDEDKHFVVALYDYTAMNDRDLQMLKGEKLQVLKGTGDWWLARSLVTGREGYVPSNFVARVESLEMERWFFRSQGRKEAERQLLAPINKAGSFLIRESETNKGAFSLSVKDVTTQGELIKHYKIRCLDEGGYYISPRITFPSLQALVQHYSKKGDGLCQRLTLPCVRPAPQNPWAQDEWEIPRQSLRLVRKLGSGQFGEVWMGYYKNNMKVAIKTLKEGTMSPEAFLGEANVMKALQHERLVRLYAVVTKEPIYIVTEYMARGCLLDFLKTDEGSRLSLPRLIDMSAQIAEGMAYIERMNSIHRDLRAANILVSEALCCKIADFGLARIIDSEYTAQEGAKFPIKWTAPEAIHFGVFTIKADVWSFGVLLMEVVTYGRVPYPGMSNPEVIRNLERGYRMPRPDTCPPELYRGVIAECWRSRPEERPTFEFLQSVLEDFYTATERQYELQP

For `NC(=O)c1sc(-n2cnc3cc(C(F)(F)F)ccc32)cc1OCc1ccccc1Br`, the inhibition is 1.55% in assay [1]; 1.67% in assay [2]; 2.39% in assay [3]; -0.71% in [4]; 0.62% in assay [5]; 2.49% in assay [6]. The inhibition in assay [7] is 0.4%; in [8], 0.15%; in assay [9], -0.21%; in assay [10], -3.78%; in [11], -1.04%; in [12], 1.02%. The inhibition was 1.34% in [13]; 3.48% in [14]; 6.56% in [15]; -1.95% in assay [16]; 0.99% in assay [17]; 1.64% in assay [18]. Besides, the inhibition was 1.19% in [19] and 0.21% in [20].

Consider `COc1cc(C=NNc2ncnc3c2cnn3Cc2ccccc2)ccc1O`, for which the inhibition in assay [1] is 6.34%; in assay [2], 0.65%; in assay [3], 23.8%; in [4], 2.02%; in [5], 16.9%; in assay [6], -4.22%. For the same compound, the inhibition is -0.85% in assay [7]; -1.51% in assay [8]; -0.27% in assay [9]; -6.66% in assay [10]; 2.56% in assay [11]; -0.76% in assay [12]. Also, the inhibition in assay [13] was determined as 5.7%; in [14], 22.5%; in [15] it was 66.8%; in assay [16], 64.3%; in assay [17], 75.5%; in assay [18], 23.4%. Besides, the results for the inhibition in assay [19] and in assay [20] were 30.6% and -3.01%, respectively.

Take `CCn1c(-c2nonc2N)nc2c(C#CC(C)(C)O)ncc(OC[C@@H]3CCCN3)c21`: the inhibition in [1] is 0.17%; in [2] it was 2.44%; in assay [3], 1.76%; in assay [4] it was 1.21%; in [5], -0.7%; in assay [6] it was 3.05%. For the same compound, the inhibition in assay [7] was 2.47%; in assay [8], 0.66%; in [9], 1.17%; in assay [10], -1.37%; in assay [11], -0.82%; in [12], 1.15%. In addition, the inhibition in [13] is 2.67%; in [14], -1.23%; in [15], 1.8%; in [16], -0.72%; in assay [17] it was 2.58%; in [18] it was -0.11%. The inhibition in [19] is -1.31%; in [20], -0.72%.

`CCn1c(-c2nonc2N)nc2c(C#CC(C)(C)O)ncc(OCC3CCNCC3)c21`: the inhibition in [1] was -2.43%; in assay [2], -1.83%; in [3] it was -1.39%; in assay [4] it was -4.33%; in [5] it was 2.37%; in assay [6] it was 4.21%. In addition, the inhibition in assay [7] was 4.11%; in [8], -3.09%; in assay [9], -3.54%; in [10], 5.4%; in [11], 3.99%; in assay [12], -0.24%. Further, the inhibition was 1.71% in assay [13]; -3.91% in [14]; -3.68% in [15]; 2.79% in [16]; 6.24% in assay [17]; 3.74% in [18]. Further, the figures for the inhibition in [19] and in assay [20] were 2.43% and 1.64%, respectively.

For the compound `CCn1c(-c2nonc2N)nc2c(C#CCN)ncc(OCCCN)c21`, the inhibition in assay [1] was 7.15%; in assay [2], 0.22%; in assay [3] it was -2.12%; in assay [4], -0.45%; in assay [5], -3%; in [6], -6.06%. Besides, the inhibition in [7] was -3.37%; in assay [8] it was 2.31%; in assay [9], 2.06%; in [10], -0.42%; in assay [11], 2.55%; in [12] it was 3.32%. Besides, the inhibition in assay [13] is 3.8%; in [14], 2.15%; in assay [15], 8.32%; in assay [16] it was 2.24%; in assay [17], 5.46%; in assay [18] it was -0.07%. Further, the inhibition in assay [19] is 9.43%; in assay [20], -0.87%.

As to `Cc1cc(-c2ccco2)cc(C)c1/C=C/c1cncc(-c2nn[nH]n2)c1`, the inhibition in [1] stood at 1.57%; in assay [2], 1.51%; in [3], 9%; in assay [4] it was 0.7%; in assay [5] it was 2.83%; in assay [6], 0.11%. Besides, the inhibition in assay [7] is 3.58%; in [8], 0.68%; in assay [9] it was 1.5%; in assay [10], 0.88%; in [11], 3.48%; in [12], -0.16%. In addition, the inhibition in assay [13] was 0.34%; in assay [14], 3.32%; in assay [15], 6.27%; in assay [16] it was 0.25%; in [17], 0.27%; in [18] it was -0.29%. The results for the inhibition in assay [19] and in assay [20] were 2.11% and 1.06%, respectively.

As for `COc1cccc(COc2cc(-n3cnc4ccccc43)sc2C(N)=O)c1`, the inhibition is -0.71% in assay [1]; 0.3% in assay [2]; -1.09% in assay [3]; -0.68% in [4]; -1.24% in assay [5]; -0.05% in assay [6]. Also, the inhibition in assay [7] was 1.34%; in assay [8], 0.36%; in assay [9], -0.76%; in [10] it was -1.48%; in assay [11], 0.56%; in assay [12] it was -1.78%. Further, the inhibition in assay [13] is -0.4%; in assay [14], -1.6%; in [15], 1.95%; in assay [16] it was -4.25%; in [17], 2.72%; in [18], -1.17%. In addition, the figures for the inhibition in [19] and in assay [20] were -0.04% and -1.14%, respectively.

The inhibition is the relative decrease from the control value, in per cent.

(Values after ChEMBL document CHEMBL1961873, “Compounds: GSK PKIS; Assays: Nanosyn kinase panel” (2012).)
